Data on 90 compounds can be found in PubChem BioAssay AID1347416 (National Center for Advancing Translational Sciences (NCATS), 2020).

Among all 4,100 compounds or so, about 1,600 (39%) were called active. Inconclusive results (about 25%) are left out. The call rests on the fitted dose curve; in most records, active means well fitted inhibition curve with a large enough effect; inconclusive means small, poorly fitted or top-dose-only effect; inactive means no such curve, though single readings can be large or run the other way. The list shows a part of the results. Entries that show only a call come without a potency.
Potency means the concentration at half of the fitted maximal effect.

The nature of this assay: qHTS Validation assay for Inhibitors of Plasmodium falciparum Dd2 growth in vitro. Further: nearly all actives have a fitted effect of over 70% in size. To be noted: P. falciparum Dd2 in RBCs, SYBR Green growth, 72 h; series mostly up to 28.7 µM. In short, it runs like this: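 P. falciparum Dd2-infected red blood cells (2.5% hematocrit, 0.3% parasitemia) grown 72 h at 37 °C under 5% O2 with compounds in a titration, 29 uM to 0.5 nM final. Growth read as SYBR Green-1 fluorescence after ~16 h lysis; artesunate 300 nM as positive control.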
Background: qHTS replaces the single test concentration by a dilution series.
For the compound `COc1cc2nc(Nc3ccc(C)c(Cl)c3)nc(N)c2cc1OC`, the Potency is 2.11 µM (active).

With `CCOc1ccccc1C1NC(=O)N(CC(=O)Nc2ccc(OC)cc2)C2=C1C(=O)OC2` (stereo not given), the Potency result is “inactive”.

For `O=C(c1ccccc1Cl)N1CCc2nc(-c3ccccc3)nc(-c3ccc(Cl)cc3)c2C1`, the Potency entry was “inactive”.

For the compound `O=C(CN1CCN(S(=O)(=O)N2CCCC2)CC1)NCc1ccccc1F`, the Potency result is “inactive”.

For the compound `COc1ccc(C(=O)N[C@@H]2CN(Cc3cccc(OC)c3)CCC[C@H]2O)cc1`, the Potency was 10.9 µM (active).

Take `CCCn1c2c(c(=N)c3c1CCC3)CCCC2`: the Potency was 10.6 µM (active).

In the case of `CCOc1ccc(NC(=O)c2oc3ccccc3c2NC(=O)c2cc(C)cc(C)c2)cc1`, the Potency entry was “inactive”.

Take `COc1ccc(CCNC(=O)CCc2c(C)nc3c(c(C)nn3-c3ccc(C)c(C)c3)c2C)cc1OC`: the Potency was 0.668 µM (active).

`Cc1cc(Cl)ccc1NC(=O)N1C[C@H](c2nc(-c3cccnc3)no2)[C@@H](C)C1`: the Potency entry is “inactive”.

As to `O=C(NC1C[C@H]2CC[C@@H](C1)N2C(=O)c1ccco1)c1ccncc1` (stereo not given in full), the Potency result is “inactive”.

Regarding `COc1ccc(Cl)cc1C(=O)NCc1nnc2c(-c3nc(C(C)C)no3)cccn12`, the Potency entry was “inactive”.

`Clc1ccc(Cn2ncc3c(N4CCOCC4)ncnc32)cc1`: the Potency result is “inactive”.

For the compound `Cc1cccc(CNC(=O)c2nnn3cc(C)[nH]c(=O)c23)c1`, the Potency entry was “inactive”.

In the case of `CCC(=O)C1=C(c2cccc([N+](=O)[O-])c2)N(C(=O)CC)n2c(nnc2-c2ccccc2)S1`, the Potency is 5.31 µM (active).

As to `O=C(Nc1ccccc1)[C@H]1O[C@H](CCN2CCN(c3ccc(F)cc3)CC2)CC[C@@H]1O`, the Potency was 10.9 µM (active).

As for `CCOC(=O)c1c(C)[nH]c2c1-c1ccccc1C(=O)C2=O`, the Potency is 2.37 µM (active).

Consider `COc1ccc(-c2noc([C@@H]3C[C@H](NS(=O)(=O)c4ccc(OC)cc4)CN3C)n2)cc1`, for which the Potency entry is “inactive”.

In the case of `CC(C)[C@@H]1CN(S(=O)(=O)c2ccc(Cl)cc2Cl)C[C@H]1N(C)C`, the Potency was 6.68 µM (active).

Consider `COc1cccc(CN2C(=O)OC3(CCN(Cc4ccccc4OC)CC3)C2(C)c2cccnc2)c1` (stereo not given), for which the Potency was 4.73 µM (active).

`Cc1cc(N2CCC(C)CC2)nc(-n2nc(C)cc2C)n1`: the Potency is 2.99 µM (active).

In the case of `COc1cc2ccccc2cc1C(=O)N1CC(C)CC(C)C1` (stereo not given), the Potency was 2.37 µM (active).

For `CC1CCN(Cc2c(O)ccc3c(=O)c(Oc4ccccc4Cl)c(C(F)(F)F)oc23)CC1`, the Potency was 1.33 µM (active).

As to `Oc1ccccc1Nc1nc(-c2ccccc2O)nc2ccccc12`, the Potency is 0.944 µM (active).

Take `CN(Cc1ccccc1)Cc1cc(C[C@@H]2CC[C@H](O)[C@@H](CNCc3ccccc3)O2)no1`: the Potency was 4.73 µM (active).

As to `COc1cc(O)c(C(CCN2CCN(c3ccccc3)CC2)c2ccc(N(C)C)cc2)c(OC)c1` (stereo not given), the Potency is 0.596 µM (active).

For `Cc1ccc(CSCc2ccc(C(=O)NC3CC3)o2)cc1`, the Potency was 2.66 µM (active).

As to `O=C(Nc1ccc(F)cc1)Nc1nnc(SCC(=O)N2CCCCC2)s1`, the Potency entry was “inactive”.

For the compound `O=C(NCc1cc(F)ccc1F)C1CCN(c2cn[nH]c(=O)c2)C1` (stereo not given), the Potency result was “inactive”.

For the compound `O=C1CCCCN1Cc1nc(C2CCOC2)no1` (stereo not given), the Potency result is “inactive”.

In the case of `CCCCN(C(=O)c1cccc(S(=O)(=O)N(C)c2ccc(C)cc2)c1)c1c(N)n(CCCC)c(=O)[nH]c1=O`, the Potency is 5.31 µM (active).

In the case of `CCC(O)(CC)C(=O)NN(C(=O)Nc1csc2c1CCCC2)c1ccccc1`, the Potency was 2.99 µM (active).

In the case of `Cc1nc(NCc2ccccc2)[nH]c(=O)c1CCC(C)C`, the Potency entry is “inactive”.

Regarding `O=c1[nH]c(C2CCN(S(=O)(=O)c3ccc4c(c3)OCCO4)CC2)nc2c1nnn2Cc1ccc(F)cc1`, the Potency is 8.41 µM (active).

In the case of `CCn1cc(C(=O)N2CCN(c3ccccc3)CC2)c(=O)c2cc(S(=O)(=O)N(C)C3CCCCC3)ccc21`, the Potency result is “inactive”.

Consider `O=C(C1CCCCC1)N1CCN(C2CCN(Cc3cccnc3)C2=O)CC1` (stereo not given), for which the Potency result was “inactive”.

As for `CC(=O)NCCc1ncc(C)n1C1CCC1`, the Potency result is “inactive”.

With `COc1ccc(C(=O)N2CCC3(CC2)CC(O)CCO3)c(OC)c1` (stereo not given), the Potency result is “inactive”.

On to `Cc1cnc(C(=O)N[C@@H]2CCC[C@@H]2C(=O)NCc2ccc3c(c2)OCO3)cn1`, for which the Potency result is “inactive”.

On to `O[C@]1(c2ccccc2)CCN(Cc2ccco2)C[C@H]1N1CCCC1`, for which the Potency was 8.41 µM (active).

Turning to `O=C(Cc1ccccc1O)NCc1cccnc1Oc1ccc(F)cc1F`, the Potency result is “inactive”.

On to `Cc1c(C(=O)N2CCN(c3ccccn3)CC2)oc2ccccc12`, for which the Potency entry was “inactive”.

Consider `c1cncc(-c2nnc(-c3cccnc3)nn2)c1`, for which the Potency result is “inactive”.

`CCOC(=O)C1(Cc2ccccc2C(F)(F)F)CCNCC1`: the Potency entry was “inactive”.

On to `Oc1cc(Nc2ccccc2)cc2cccnc12`, for which the Potency was 6.68 µM (active).

For `Cc1ccc(S(=O)(=O)Nc2cc(=O)[nH]c(SCC(=O)Nc3cccc(C)c3)n2)cc1`, the Potency result is “inactive”.

Consider `Cc1cccc(Cn2nnc(C(=O)Nc3cc(C)ccc3C)c2N)c1`, for which the Potency result was “inactive”.

In the case of `CCOC(=O)c1[nH]c(C)c(CCC(=O)N2CCN(c3cc(Cl)ccc3C)CC2)c1C`, the Potency was 1.19 µM (active).

Regarding `CCCCCCSc1ccc([C@@H]2[C@H]3C(=O)N(CC)C(=O)[C@H]3[C@]3(C(=O)OC)CCCCN23)cc1OC`, the Potency was 15 µM (active).

As to `O=C(CSc1nc(Nc2ccccc2)nc(N2CCOCC2)n1)Nc1cc(Cl)ccc1O`, the Potency is 2.37 µM (active).

For `CN(C)c1ccc(CC(=O)N2CC[C@@](C)(O)[C@@H](O)C2)cc1`, the Potency result is “inactive”.

Turning to `O=C(c1ccccc1-c1ccccc1)N1CCC(c2ncc[nH]2)CC1`, the Potency result is “inactive”.

Take `Cc1ccc(-c2cc(C(F)F)n3ncc(C(=O)Nc4ccc(S(=O)(=O)Nc5ccccc5C)cc4)c3n2)cc1`: the Potency entry was “inactive”.

As to `Cc1cc(Nc2cc(Cl)cc(Cl)c2)nc(N)n1`, the Potency is 6.68 µM (active).

`Cc1ccc(CN2CCOC[C@H]2c2ncc(C(C)(C)C)[nH]2)cc1`: the Potency is 13.7 µM (active).

`CCN(CC)CCNC(=O)c1ccc(NC(=O)c2cc(-c3ccncc3)nc3ccccc23)cc1`: the Potency entry was “inactive”.

For the compound `COc1ccc(NC(C)C(=O)Nc2cc(C(F)(F)F)ccc2N2CCOCC2)c(OC)c1` (stereo not given), the Potency is 0.842 µM (active).

Turning to `Cc1ccc(C)c(-c2cc3c(=O)n(CCNC(=O)c4cccc(F)c4)ccn3n2)c1`, the Potency result is “inactive”.

Consider `O=c1c2c([nH]c3ccc(Br)cc13)CCCC2`, for which the Potency was 6.68 µM (active).

Consider `Cc1ccc(C)c(C(=O)Nc2ccncc2)c1`, for which the Potency result is “inactive”.

In the case of `CN(C)c1ccc(CN2CCC3(CC2)COc2ccccc2C(=O)N3)cc1`, the Potency is 2.66 µM (active).

With `COCCn1cnc2ccc(Nc3ccc(C(F)(F)F)cc3)nc2c1=O`, the Potency entry was “inactive”.

For `N#Cc1ccc(C23CC4CC(CC(C4)C2)C3)[nH]c1=O`, the Potency entry is “inactive”.

`COc1cc(NC(=O)Cn2c(=O)n(CC3CCC(C(=O)NCCc4ccccc4)CC3)c(=O)c3ccccc32)cc(OC)c1` (stereo not given): the Potency is 5.96 µM (active).

Regarding `CCOC(=O)c1cccc(NC(=O)CSc2cc(=O)n(C)c3ccccc23)c1`, the Potency result is “inactive”.

`COc1ccccc1-c1[nH]nc2ncc(-c3c(C)noc3C)nc12`: the Potency entry was “inactive”.

In the case of `CN(C)CCNC(=O)c1ccc2c(c1)N(Cc1c(F)cccc1Cl)C(=O)c1ccccc1S2`, the Potency is 2.11 µM (active).

As to `CC1CCN(C(=O)c2cc3c(s2)CCC(C(=O)NCCCN2CCOCC2)C3)CC1` (stereo not given), the Potency result is “inactive”.

With `O=C1CCN(Cc2ccc(F)cc2F)CCCC(c2nc(-c3cnccn3)no2)CCN1` (stereo not given), the Potency entry was “inactive”.

Turning to `CCC(=O)N1CCc2cc(Br)cc(S(=O)(=O)N3CCCC(C(=O)NC(C)(C)C)C3)c21` (stereo not given), the Potency is 3.35 µM (active).

Consider `CCN(CC)CCNC(=O)c1ccc(NC(=O)c2cccc(S(=O)(=O)N3CCc4ccccc43)c2)cc1`, for which the Potency was 5.31 µM (active).

On to `O=C(c1ccc(-c2ncc3cnc(-c4cccc(F)c4)cn23)cc1)N1CCc2cccnc21`, for which the Potency entry is “inactive”.

In the case of `CC12CC3CC(C)(C1)CC(Nc1nc(N4CCOCC4)nc4ccccc14)(C3)C2`, the Potency was 9.44 µM (active).

As for `CCCc1noc(-c2cccn3c(CNC(=O)c4ccc(OC)cc4C)nnc23)n1`, the Potency entry is “inactive”.

With `COc1cccc(CNC(=O)N[C@@H]2CN(Cc3ccncc3)C[C@H]2CN(C)C)c1`, the Potency entry was “inactive”.

In the case of `CCOC(=O)c1c(C)[nH]c(C)c1S(=O)(=O)N1CCCC(C(=O)N2CCN(c3cccc(C)c3C)CC2)C1` (stereo not given), the Potency was 1.33 µM (active).

In the case of `CCCc1cc(=O)oc2cc(C)cc(OCC(=O)Nc3cccnc3)c12`, the Potency was 0.531 µM (active).

Consider `O=c1cc(CSc2ccc(Cl)cc2)nc(-c2ccccn2)[nH]1`, for which the Potency is 5.96 µM (active).

In the case of `COc1cc(O)c(C(CCN2CCCC(C)C2)c2cc(OC)c(OC)c(OC)c2)c(OC)c1` (stereo not given), the Potency is 1.88 µM (active).

As to `CC(C)CNC(=O)c1nc(-c2ccc(Cl)cc2)c2cnccn12`, the Potency was 8.63 µM (active).

For the compound `CC1(CNc2ccccc2)COc2ccc(C(=O)NCCc3ccccc3)cc2N1` (stereo not given), the Potency result is “inactive”.

Turning to `CC1(CNc2ccccc2)COc2ccc(C(=O)NCc3ccc(F)cc3)cc2N1` (stereo not given), the Potency entry was “inactive”.

For the compound `CC(C(=O)NC1CCCC1)N1CCN(S(=O)(=O)c2ccc(C(C)(C)C)cc2)CC1` (stereo not given), the Potency is 8.41 µM (active).

Regarding `CC(C)C(=O)N1Cc2ccccc2CC2(CCCN(CC3CCCCC3)C2)C1` (stereo not given), the Potency was 0.0531 µM (active).

For the compound `Cc1cc(Nc2ccc(Br)c(C)c2)n2nc(C)nc2n1`, the Potency was 1.33 µM (active).

As for `CCc1ccc(OCC(=O)N(Cc2ccc(C(C)C)cc2)C2CCS(=O)(=O)C2)cc1` (stereo not given), the Potency result was “inactive”.

As to `COc1ccc(CNC[C@H]2O[C@H](Cc3cc(-c4ccccc4)on3)CC[C@@H]2O)cc1`, the Potency is 3.85 µM (active).

In the case of `O=C(N/N=C/c1ccccn1)c1ccccc1`, the Potency result was “inactive”.

Turning to `CCN(CC)CCNC(=O)C12CCCC=C1N(Cc1ccccc1)C(=O)CC2` (stereo not given), the Potency is 8.41 µM (active).

For `COc1ccc(C(=O)N2CCC(n3c(C)cnc3-c3ccccc3)CC2)c(OC)c1`, the Potency entry is “inactive”.

As for `CCOc1ccc(-c2cc3c(=O)n(CCNC(=O)c4ccc(OC)c(F)c4)ccn3n2)cc1`, the Potency entry is “inactive”.
